KB-3-1 tox: kills parental KB-3-1 adenocarcinoma cells; KB-3-1 viability, CellTiter-Glo ATP luminescence, 72 h; Potency, µM (highest dose often 46.1 µM), hits mostly cytotoxic; actives 1.4% (n = 400,000); AID 1347075; also: % is scaled to controls: 0 for no effect and ±100 for the full control effect; nearly all actives have a fitted effect of over 60% in size
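Screening of KB-3-1 cells (DMEM, 10% FBS, phenol-red free) ran from lowest to highest compound concentration; after 72 h at 37 °C viability was read luminescently and curves fitted.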
MCF10A rereplic: DNA re-replication induction in MCF 10a cells; Potency, µM (doses to about 46.1 µM), inactives show at the top dose activity, positive = re-replication, most hits filed as activators; MCF 10A DNA re-replication, Hoechst nuclear intensity, 48 h; actives 2.9% (n = 350,000); AID 624296; also: % of control where 0% means no effect; nearly all actives have a fitted effect of over 50% in size
RORg inh: blocks mouse ROR gamma transcriptional activity | actives 5.4% (n = 310,000) | Drosophila S2 Gal4-RORgamma UAS-luciferase reporter, 20 h | Potency, µM (top dose mostly 53.6 µM), for inactives: at the highest dose activity change, negative = inhibition, hits mostly inhibitors | AID 2551; also: % is scaled to controls: 0 for no effect and ±100 for the full control effect; nearly all actives have a fitted effect of over 60% in size
Target sequence (P51450 whole entry, looked up, the tested form may be a part): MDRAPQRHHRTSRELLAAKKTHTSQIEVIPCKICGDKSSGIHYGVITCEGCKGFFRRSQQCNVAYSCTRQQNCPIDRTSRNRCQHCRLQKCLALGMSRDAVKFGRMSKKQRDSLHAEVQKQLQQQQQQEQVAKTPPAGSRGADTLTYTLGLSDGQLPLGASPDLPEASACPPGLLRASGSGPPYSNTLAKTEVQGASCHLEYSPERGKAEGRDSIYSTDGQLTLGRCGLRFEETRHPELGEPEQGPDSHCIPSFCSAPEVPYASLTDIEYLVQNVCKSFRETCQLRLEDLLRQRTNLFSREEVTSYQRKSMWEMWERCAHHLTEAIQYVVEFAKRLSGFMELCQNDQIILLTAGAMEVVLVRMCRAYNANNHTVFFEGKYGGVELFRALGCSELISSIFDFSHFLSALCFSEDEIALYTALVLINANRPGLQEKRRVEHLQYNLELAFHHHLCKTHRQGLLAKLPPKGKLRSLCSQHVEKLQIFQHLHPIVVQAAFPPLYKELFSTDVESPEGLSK
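ROR gamma transcriptional activity was tracked as Gal4-UAS luciferase output in stably transfected Drosophila Schneider cells, with compound added 1 hr before 700 uM copper sulfate induction and a 20 hr ambient-temperature incubation.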
KB-V1 cytotox: KB-V1 MDR subline cytotoxicity; actives 3.4% (n = 400,000); AID 1347076; KB-V1 MDR cells viability, CellTiter-Glo, 72 h; Potency, µM (doses to about 46.1 µM), usual class: cytotoxic; also: % is scaled to controls: 0 for no effect and ±100 for the full control effect; nearly all actives have a fitted effect of over 60% in size
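Drug-selected KB-V1 cells, grown in DMEM lacking phenol red with 10% FBS, receive compound titrations; after three days at 37 degrees C, surviving cell ATP is quantified by CellTiter-Glo luminescence and responses normalized and curve-fitted.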
SW480 rerep: DNA re-replication induction in SW480 cells. SW480 DNA re-replication, Hoechst DNA content imaging, 48 h. Potency, µM (doses to about 46.1 µM), for inactives: top-dose re-replication activation, usual class: activators. actives 1.8% (n = 340,000); also: % of control where 0% means no effect; nearly all actives have a fitted effect of over 55% in size
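Compounds, transferred as 23 nL by pin tool, were incubated with cells for 48 hr; DNA content per nucleus was then quantified by Hoechst staining and fluorescence plate imaging.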
Gal4-VP16 FLuc: counter-screen for ROR gamma inhibitors: Gal4-VP16 reporter; actives 3.5% (n = 310,000); Drosophila S2 Gal4-VP16 UAS-luciferase, luminescence, 20 h; AID 2546; Potency, µM (highest dose often 53.6 µM), without a hit: top-dose activity, negative = inhibition, hits mostly inhibitors;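 also: Gal4-VP16 expression switched on by copper sulfate through the metallothionein promoter; % is scaled to controls: 0 for no effect and ±100 for the full control effect; nearly all actives have a fitted effect of over 50% in size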
* hit, by the source's call; i = inactive; ? = inconclusive; nt = no result shown; [ ] = another dose, or the depositor's remark. Sampled rows, rich in hits. Any-hit rate of the full collection: about 10%. Calls follow the shape of the dose curve; as a rule, active = well fitted curve in the direction sought with a large enough effect; inconclusive = small, poorly fitted or top-dose-only effect, or another doubt; inactive = no such curve, though single readings can be large; an effect the other way counts as inactive or inconclusive. Potency is read from the fitted curve at half-maximal effect.

SMILES | KB-3-1 tox | MCF10A rereplic | RORg inh | KB-V1 cytotox | SW480 rerep | Gal4-VP16 FLuc
C/C(=N\NC(=O)c1cc(-c2cccc([N+](=O)[O-])c2)n[nH]1)c1ccccc1O | ? | -34.3% | 3.16µM* | i | ? | 17.8µM*
O=C(c1ccc(Cl)c(S(=O)(=O)N2CCOCC2)c1)N1CCc2ccccc2C1 | 20.6µM* | 9.8% | nt | 3.66µM* | 0.9% | nt
COc1ccc(Cc2n[nH]c(=S)n2Cc2ccccc2)cc1Cl | i | 2.6% | -4.6% | ? | 10.7% | -3.2%
COc1ccc(C(=O)c2cn(Cc3ccc(F)cc3)c3c(F)cc(F)cc3c2=O)cc1 | i | nt | nt | i | nt | nt
Cc1nn2c(C)c(C(=O)NCC(C)c3ccccc3)cnc2c1-c1ccccc1 (configuration not stated) | i | nt | nt | i | nt | nt
Cc1cc(=O)c2ccccc2[nH]1 | i | -1.0% | 1.5% | i | 1.6% | -0.4%
Brc1ccc(-c2nnc3c4ccccc4nc(N4CCOCC4)n23)cc1 | i | 3.1% | 17.4% | 2.59µM* | -13.6% | 6.2%
Fc1ccc2[nH]c3c(NCc4ccccc4)ncnc3c2c1 | ? | ? | ? | i | -0.5% | 5.62µM*
CCC1(c2ccc(Cl)cc2)NC(=O)N(CC(=O)NC2CCCCCC2)C1=O (configuration not stated) | i | 9.8% | nt | i | -3.8% | nt
CCC(=O)N1CCN(c2ccnc3cc(Cl)ccc23)CC1 | i | 2.5% | -7.0% | i | -5.4% | 1.2%
CCCCn1nnnc1C(c1ccccc1)N1CCN(c2ncc(C(F)(F)F)cc2Cl)CC1 (configuration not stated) | i | nt | nt | i | nt | nt
O=C1/C(=C\c2ccc3ccccc3c2)CCCc2ccccc21 | 5.17µM* | 5.8µM* | 14.2% | 7.31µM* | ? | ?
CC(Oc1ccc2ccc(=O)oc2c1)C(=O)NC1CC(C)(C)NC(C)(C)C1 (configuration not stated) | i | -0.1% | -6.1% | i | 24.7% | -2.3%
CCC(=O)NC(=S)Nc1cccc(NC(=O)c2ccccc2Cl)c1 | i | -10.3% | 11.2µM* | i | 0.0% | -24.7%
COc1ccc(C(=O)NCC(=O)N/N=C/c2cccc(OC(=O)c3ccco3)c2)cc1OC | i | 3.26µM* | -9.5% | ? | -7.0% | 28.6%
COc1ccc(S(=O)(=O)N2c3ccccc3OCC2C(C)(C)C)cc1 (configuration not stated) | i | -3.6% | -10.0% | i | 1.3% | 15.8µM*
Cc1c(C(=O)Nc2ccc(F)cc2)oc2ccc(S(=O)(=O)N3CCCCCC3)cc12 | i | nt | nt | i | nt | nt
CCNC(=S)N/N=C/c1cc(C)n(-c2ccc(Cl)cc2)c1C | ? | ? | 1.41µM* | 11.6µM* | 2.2% | 5.01µM*
Cc1cc(C(=O)Nc2c(C)nn(Cc3ccccc3Cl)c2C)no1 | i | 2.6% | 9.7% | 20.6µM* | -2.2% | 0.3%
Cc1nn(-c2ccccc2)cc1/C=N/O | i | 0.6% | ? | i | 1.5% | -28.2%
CCCCC(=O)Nc1nc2ccc(C(=O)OC)cc2s1 | i | 18.4% | 8.91µM* | i | -10.3% | ?
O=C(CCCN1C(=O)/C(=C/c2ccccc2Cl)SC1=S)NNC(=O)c1ccc(Cl)cc1 | i | 0.3% | ? | i | 26.4% | ?
O=C(Nc1nnc(-c2ccncc2)o1)c1ccc2ccccc2c1 | ? | 9.6% | 1.12µM* | i | ? | 0.562µM*
CCn1c(COc2ccccc2OC)nc2ccccc21 | i | -0.5% | 12.6µM* | i | ? | ?
COc1ccc(C(=O)Nc2nnc(SCC(=O)NCc3ccco3)s2)c(OC)c1 | i | -17.0% | 11.2µM* | i | -8.1% | 10µM*
SMILES | KB-3-1 tox | MCF10A rereplic | RORg inh | KB-V1 cytotox | SW480 rerep | Gal4-VP16 FLuc
CC1=NN(C(=O)c2ccccc2)C(O)(c2ccc(Br)cc2)C1 (configuration not stated) | i | ? | 7.94µM* | ? | -3.2% | ?
CC(=O)N1CCC2(CCCN(Cc3cc(C(F)(F)F)cc(C(F)(F)F)c3)C2)CC1 | nt | nt | -2.2% | nt | nt | 14.5%
Cc1cccn2c(=O)c3cc(C(=O)NC4CCCC4)c(=N)n(Cc4ccc(F)cc4)c3nc12 | i | 2.31µM* | 0.0% | i | 4.61µM* | -4.9%
Cc1ccc(C)c(S(=O)(=O)/N=C2\C=C(NS(=O)(=O)c3ccccc3)C(=O)c3ccccc32)c1 | ? | ? | -21.4% | i | ? | 6.7%
Cc1ccc(S(=O)(=O)Nc2ccc3nc(-c4ccc(F)cc4)oc3c2)cc1 | i | nt | nt | i | nt | nt
CN1CCN(C(=S)NC(=O)/C=C/c2ccccc2)CC1 | i | -10.9% | 11.2µM* | i | 4.7% | ?
O=C(Nc1nccs1)c1cc(-c2ccccc2)nc2ccccc12 | i | ? | 11.2µM* | ? | -5.0% | ?
COc1ccccc1CCC(=O)NCCCn1ccc2ccccc21 | i | 14.3% | 21.9% | ? | -2.0% | 0.2%
CN1CCc2c(sc(NC(=O)c3ccc(S(=O)(=O)N4CCc5ccccc54)cc3)c2C(N)=O)C1 | nt | nt | -33.5% | nt | nt | ?
CCCCNC(=S)N(C)/N=C/c1sc(N2CCCCC2)nc1-c1cccs1 | nt | 2.9% | 11.2µM* | nt | -2.8% | -5.3%
S=C(Nc1ccccn1)Nc1ccccc1Cl | i | 6.2% | 8.4% | ? | -0.5% | -15.5%
CN(Cc1c(F)cccc1Cl)C(=O)c1cccc(S(=O)(=O)NCc2ccccc2)c1 | i | 14.4% | nt | i | -4.6% | nt
COc1ccc(N(Cc2cccs2)C(=O)Nc2ccccc2)cc1 | i | nt | nt | i | nt | nt
CCOc1ccc(N(CC(=O)Nc2cc(Cl)ccc2C)S(C)(=O)=O)cc1 | i | ? | -9.2% | i | 18.4µM* | -3.2%
CCOc1cc(CN2CCN(c3ccc(C(C)=O)cc3)CC2)ccc1OC | i | 4.6% | 26.1% | 23.1µM* | -0.7% | -4.9%
COc1ccc(CCNC(=O)Cc2c(C)c3ccc(O)c(C)c3oc2=O)cc1OC | i | nt | nt | i | nt | nt
CC(=O)N1c2c(cc(Br)cc2S(=O)(=O)N2CCN(c3cccc(Cl)c3)CC2)CC1C (configuration not stated) | i | nt | nt | i | nt | nt

Assay outcomes deposited in PubChem BioAssay by National Center for Advancing Translational Sciences (NCATS).
